The source of these data is PMC5540273 (PLoS ONE, 2017).
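Also: KINOMEscan kinase panel screen.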

The test system of this test is DAPK1. As to conditions: concentration: 1 μM, replicates: in singlicate; n = 1.
On to `COc1cc2ncn(-c3cc(OCC4CCCO4)c(C(N)=O)s3)c2cc1OC` (stereo not shown) [GSK204607], for which the “%Inh” value amounted to 29%. In the case of `C[C@@H]1CCCCN1c1cc(-c2ccc3c(N)n[nH]c3c2)nc(N)n1` [GSK2258759], the “%Inh” value was 18%. The figure for `COc1ccc(C2=C(Nc3cccc(C(=O)O)c3)C(=O)NC2=O)cc1` [SB-390765] is 5%; for `CCCc1ccc(S(=O)(=O)NC2CCN(c3ccnc(Nc4ccc(F)cc4)n3)C2)cc1` (stereo not shown) [GSK1379715] it is 0%; for `O=C(Nc1ccccc1)Nc1cccc(Oc2ccc3nccn3n2)c1` it is 10%. Then `Cn1ccc2ncnc(Oc3ccc(Nc4nc5ccccc5[nH]4)cc3)c21`, with 0%. As to `Cc1cccc(-c2cc(Nc3ccncc3)c3ccccc3n2)n1` [GSK223675], the “%Inh” value came to 18%. The figure for `Cc1ccc(NC(=O)Nc2cccc(Cl)c2)cc1-c1ccc(C(=O)Nc2ccncc2)cc1` [GSK1398468] is 3%. Then `COc1ccc(CNC(=O)NC2CCN(c3ccnc(Nc4cc(OC)c(OC)c(OC)c4)n3)C2)cc1` (stereo not shown) [GSK1379748], with 0%; and `O=S(=O)(c1ccc(-c2ccnc3[nH]ccc23)cc1)N1CCCC1` [GSK846226], with 58%; and `COc1ccccc1-c1ccc2c(NC(=O)C3CC3)n[nH]c2n1` [SB-711239], with 0%. For `Cl.O=C(Nc1cccc(-c2nn3ncccc3c2-c2ccnc(Nc3cccnc3)n2)c1)c1c(F)cccc1F` [GSK312879], the “%Inh” value was 2%. Then `O=C(Nc1n[nH]c2nc(-c3nccs3)c(Br)cc12)C1CCCC1` [SB-742609], with 0%.
